# Measured values taken from PubChem BioAssay (NCI).
# The panel holds about 83,000 compounds, 20% with a hit somewhere; the sample as a whole holds those more often.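 Cell lines were cultured in 96-well plates, exposed to a single compound concentration, and assessed for percent growth 48 hours later.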 A number with no mark means an inactive call. Activity calls are given as the source filed them. How the source made its calls: active means growth percent below 10; inactive means the rest.
# System: T-47D breast
# Test: NCI-60 one-dose screen, 48 h (100 = growth as untreated, 0 = no growth, -100 = all killed)
# Conditions: 10 µM unless noted
row,Structure (SMILES),growth
1,CC[C@]12C=CCN3CC[C@@]4(c5ccc(OC)cc5N(C)[C@H]4[C@@](O)(C(=O)OC)[C@@H]1OC(=O)CCC(=O)O[C@H]1CC[C@H]4[C@@H]5CCC6=CC(=O)CC[C@@H]6[C@H]5CC[C@]14C)[C@@H]32,21.6% [100 µM]
2,CC(C)c1ccc(/C=N/N=C(N)N)cc1,91%
3,C=C(C)[C@@H]1CC[C@]2(C(N)=O)CC[C@]3(C)[C@H](CC[C@@H]4[C@@]5(C)CC[C@H](O)C(C)(C)[C@@H]5CC[C@]43C)[C@@H]12,-24.8% [100 µM] (active)
4,CC1(C)CC[C@]2(C(=O)O)CC[C@]3(C)C(=CC[C@@H]4[C@@]5(C)C/C(=C/c6cccnc6)[C@H](O)C(C)(C)[C@@H]5CC[C@]43C)[C@@H]2C1,15.1% [100 µM]
5,C#CCNC(=O)CC[C@]1(C)[C@H]2CC[C@@H]3[C@@H]([C@@](C)(O)CCC=C(C)C)CC[C@@]3(C)[C@]2(C)CC[C@H]1C(=C)C,37.3% [100 µM]
6,CCOC(=O)c1nn(C2CCCCO2)c2ccc(NC(=O)CSc3nc4ccccc4c(=O)[nH]3)cc12 (stereo not drawn),99.1%
7,O=C(Nc1ccc(Oc2ccc(F)cc2)c(Cl)c1)c1cccnn1,37.6%
8,CC(=O)n1cc(C=O)c2ccccc21,98.8%
